# Screens (PubChem)
# The list is not random: actives were taken first. Their share in the collection is about 9.8%.
# CBFb RUNX1 block – CBF-beta/RUNX1 interaction disruption; Q01196+Q13951; AlphaScreen CBFb-His/RUNX1-biotin binding, biochemical; Potency, µM (titrated, usually from 59.8 µM), hits mostly inhibitors; 230,000 tested, under 10 active
#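 Proteins preincubated together for 20 min at RT before compound addition; 15 min later, nickel and streptavidin beads were added and left 90 min prior to AlphaScreen measurement.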
# ALDH1A1 inh – blocks purified human ALDH1A1 activity | 220,000 compounds, 7.3% hits | Potency, µM (titrated, usually from 75.3 µM), most hits filed as inhibitors | P00352 | Purified ALDH1A1, NADH fluorescence, propionaldehyde substrate | AID 1030; active = well fitted inhibition curve with a large enough effect, not every such curve was filed as active; inconclusive = small, poorly fitted or top-dose-only effect, or another doubt; inactive = no such curve, though single readings can be large or run the other way
# HTT cytoprotect – Huntington cell model cytoprotection by ATP luminescence; PC12 HTT-Q103 induced, cytoprotection, ATP luminescence, 40 h; Potency, µM (doses to about 56.4 µM), usual class: activators; 230,000 compounds, 0.14% hits; note: nearly all actives have a fitted effect of over 45% in size
#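 Readout: ATPlite luminescence (ATP level). Model: stable PC12, inducible Htt exon1 Q103-GFP. Inducer: tebufenozide, 100 nM final. Compounds: dose series. No G418 in medium.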
# HPGD inh – blocks human HPGD enzyme activity; Potency, µM, hits mostly inhibitors; purified HPGD, NADH fluorescence kinetic, PGE2 substrate; AID 894; 150,000 compounds, 4.3% hits; active = well fitted inhibition curve with a large enough effect, not every such curve was filed as active; inconclusive = small, poorly fitted or top-dose-only effect, or another doubt; inactive = no such curve, though single readings can be large or run the other way
# Target sequence (P15428 whole entry, looked up): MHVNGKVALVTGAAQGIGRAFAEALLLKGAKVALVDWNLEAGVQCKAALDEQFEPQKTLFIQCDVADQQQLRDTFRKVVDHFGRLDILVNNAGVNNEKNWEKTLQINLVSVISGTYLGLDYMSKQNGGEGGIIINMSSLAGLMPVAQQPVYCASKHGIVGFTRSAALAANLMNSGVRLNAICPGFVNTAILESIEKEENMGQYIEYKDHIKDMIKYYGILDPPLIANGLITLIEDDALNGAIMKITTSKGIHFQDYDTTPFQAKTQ
#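 20 nM HPGD preincubated 15 min at room temperature with compound in 50 mM Tris-HCl pH 8, 0.01% Tween 20. Started with 1 mM NAD+ and 30 uM prostaglandin E2; NADH fluorescence (360/450 nm) read 5 times over 30-s intervals, last minus first.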
# HTT aggregate – inhibitors of mutant huntingtin aggregate formation in PC12 cells | 220,000 compounds, 1.1% hits | PC12 HttQ103-GFP aggregates, Acumen cytometry, 40 h | Potency, µM (highest dose often 46.1 µM), actives largely listed as inhibitors | AID 1688; note: nearly all actives have a fitted effect of over 60% in size
#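 PC12/HTTQ103-GFP, ecdysone-inducible; teb 100 nM; cpd qHTS titration; GFP aggregates read on laser cytometer, Ex 488/Em 500-530 nm.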
# KDM4E inh – blocks human JMJD2E demethylase activity; AID 2147; 230,000 compounds, 1.6% hits; JMJD2E catalytic domain, FDH-coupled NADH fluorescence (FDH is formaldehyde dehydrogenase); B2RXH2; Potency, µM (top dose mostly 57.1 µM), most hits filed as inhibitors; active = well fitted inhibition curve with a large enough effect, not every such curve was filed as active; inconclusive = small, poorly fitted or top-dose-only effect, or another doubt; inactive = no such curve, though single readings can be large or run the other way; note: nearly all actives have a fitted effect of over 50% in size
# Target sequence (B2RXH2 1-337 limits assumed): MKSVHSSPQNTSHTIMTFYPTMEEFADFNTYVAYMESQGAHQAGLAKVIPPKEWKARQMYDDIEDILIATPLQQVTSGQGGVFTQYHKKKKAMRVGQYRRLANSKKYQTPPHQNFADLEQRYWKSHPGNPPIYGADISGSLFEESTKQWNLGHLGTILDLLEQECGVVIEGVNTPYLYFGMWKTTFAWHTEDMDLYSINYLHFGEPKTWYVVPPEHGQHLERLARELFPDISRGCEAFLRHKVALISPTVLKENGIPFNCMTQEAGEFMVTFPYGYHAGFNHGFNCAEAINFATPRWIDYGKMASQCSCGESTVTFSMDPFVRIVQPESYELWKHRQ
# A number is an active result; i = inactive; ? = inconclusive; nt = not tested or not shown; [ ] = remark or other dose. Unless noted, calls come from the whole dose curve; as a rule, active = well fitted curve in the direction sought with a large enough effect; inconclusive = small, poorly fitted or top-dose-only effect, or another doubt; inactive = no such curve, though single readings can be large; an effect the other way counts as inactive or inconclusive.
SMILES,CBFb RUNX1 block,ALDH1A1 inh,HTT cytoprotect,HPGD inh,HTT aggregate,KDM4E inh
COCCN1C=C2C(=O)C(C)(OC(=O)C3CCCC3)C(=O)C(c3ccccc3)=C2C=C1CCCC(=O)OC (stereo unspecified),i[13.1 µM],i[13.5 µM],i[10 µM],i,i[9.22 µM],?
O=C(Nc1ccc(Cl)cc1)Nc1nnc(-c2ccncc2)s1,i,i,i[10 µM],i,?,?
CCOc1ccc(NC2c3ccccc3C(=O)N2Cc2ccc3c(c2)OCO3)cc1 (stereo unspecified),?,?,i,28µM,?,i
CCCc1[nH]nc2c1C(c1ccc(O)cc1OCC)C(C#N)=C(N)O2 (stereo unspecified),i,18µM,i,i,i,i
Cc1cccc(-n2c(-c3ccncc3)n[nH]c2=S)c1,i,?,i[1.9 µM],i,i,?
c1ccc2c(c1)nnn2CN1CCOCC1,nt,i[13.5 µM],i[10 µM],i,nt,nt
CC(=O)Nc1ccc(C2=NN(Cc3nnc(-c4ccccc4)o3)C(=O)SC2)cc1,i,i,nt,5.01µM,i,i
CCN(CC)c1ccc(-n2c(C)c(C(C)=O)c(C(C)=O)c2C)cc1,i,?,i[0.074 µM],i,22µM,i
CC(C)N(CCCNC(=O)CC1Oc2ccccc2NC1=O)Cc1ccccc1 (stereo unspecified),i,i,i,i,i,i
FC(F)(F)c1cnc(NNC(=S)Nc2ccccc2Cl)c(Cl)c1,i,1.5µM,i[10 µM],nt,22µM,i
COc1ccc(C)cc1NC(=O)C(=O)NCc1ccncc1,i,18µM,i,nt,i,i
CCCCCCC(=O)OCC(=O)c1ccc2c(c1)NC(=O)CO2,i,3.5µM,?,nt,i,i
CC(C)NC(=O)CSCc1ccccc1Cl,i,i,i[10 µM],i,i,i
COC(=O)CNC(c1ccccc1)c1cc(Cl)ccc1NC(=O)c1cccc(Cl)c1 (stereo unspecified),i,i,i[10 µM],i,i,i
Cn1cc(SCC(=O)NCCc2ccccc2)c2ccccc21,i,i,i,nt,i,i
CC(C)n1c(SCCCc2ccccc2)nc2c1c(=O)[nH]c(=O)n2C,i,?,i,20µM,i,i
O=[N+]([O-])c1ccc(NC(=S)NCc2ccncc2)cc1,i,11µM,i,nt,i,i
O=C(c1ccco1)N1CCN(C(=O)c2cc(-c3ccccc3)nc3ccccc23)CC1,i,i,i,i,i,i
CCOC(=O)C1CCCN(C(=O)c2ccc3c(c2)N(Cc2ccccc2)C(=O)c2ccccc2S3=O)C1 (stereo unspecified),i,20µM,i,nt,i,i
O=C(NC1=NCCS1)C1CC(=O)N(c2ccc(Cl)cc2)C1 (stereo unspecified),i,i,i,nt,i,i
COc1ccccc1NC=C1C(=O)OC(C)(C)OC1=O,i,0.35µM,i,i,i[9.22 µM],i
Cc1ccc(C)c(NC(=O)c2ccccc2Sc2ccc([N+](=O)[O-])cc2Cl)c1,i,i,?,i,i,i
COc1ccc(CNC(=O)c2c(C)nc3ccccn23)cc1,i,i,i[10 µM],i,25µM,?
COC(CNC(=O)c1cc(Sc2nnc(C)s2)nc2ccccc12)OC,i,?,i[10 µM],?,i,i
Cc1ccc2nc(NC(=O)CN3CCOCC3)sc2c1,i,i,i,i,3.2µM,i
SMILES,CBFb RUNX1 block,ALDH1A1 inh,HTT cytoprotect,HPGD inh,HTT aggregate,KDM4E inh
O=C(N/N=C/c1ccncc1)c1cccc(NC(=O)c2ccccc2Cl)c1,i,12.6µM,i[10 µM],i,i,i
CC(C)(C)c1cc(CNC2CS(=O)(=O)C[C@@H]2O)cc(C(C)(C)C)c1O (stereo partly specified),i,13µM,i[0.074 µM],i,?,i
Cc1cccc(NC(=S)Nc2ccccn2)c1C,i,?,i[10 µM],i,i,i
Nc1c(S(=O)(=O)c2cccs2)c2nc3ccccc3nc2n1CCc1ccccc1,?,?,i,?,?,?
C=CCN(c1ccccc1Cl)S(=O)(=O)c1cc(C(=O)N2CCCC2)ccc1Cl,i,nt,i[10 µM],nt,i[9.22 µM],i
C[C@H](NC(=O)c1nc[nH]c1C(=O)N[C@@H](Cc1ccccc1)C(=O)OCc1ccccc1)c1ccccc1,i,5µM,i[10 µM],nt,i[9.22 µM],i
C=CCn1c(SCc2cc([N+](=O)[O-])cc3c2OCOC3)nc2cc(C(=O)O)ccc2c1=O,i,10µM,i[10 µM],nt,i[9.22 µM],i
COCC(=O)N1CCC2(CC1)CN(C(c1ccccc1)c1ccccc1)C2,nt,i,i,i,nt,nt
CCC(=O)Oc1c(C(=O)CC)cc2c(C)cc(=O)oc2c1C,i,i,nt,i,12.6µM,i
O=S(=O)(NCCSc1nc2ccccc2o1)c1ccccc1,i,?,i,i,i,i
COc1cccc(-n2c(CN3CCN(c4ccccc4)CC3)nc3ccc([N+](=O)[O-])cc3c2=O)c1,i,28.2µM,i[10 µM],i,i,i
COCCn1c(=O)c(-c2cc(F)cc(F)c2)nc2cnc(Oc3cccc(Cl)c3)nc21,nt,?,i,?,nt,nt
O=C(NCc1ccccn1)C1CCN(Cc2cnn(-c3ccccc3)c2-n2cccc2)CC1,i,25.1µM,i,i,i,i
Cc1nc2ccccc2n1CC(=O)N1CC(=O)Nc2ccccc21,i,?,i,i,i,i
NS(=O)(=O)c1ccc(NC(=O)CCC(=O)O)cc1,nt,nt,i,nt,i,nt
COc1ccc(N(C=O)C(=S)SC)cc1,i,nt,i[10 µM],nt,i[9.22 µM],i
Clc1ccc(C2=NNC(=NCc3ccc4c(c3)OCO4)SC2)cc1,?,22µM,i[10 µM],nt,i,i
O=C(Nc1ccc(Cl)cc1C(=O)O)c1ccc2c(c1)C(=O)N(Cc1ccco1)C2=O,i,3.8µM,i[0.074 µM],?,i,i
Cc1ccc(/C=C/C(=O)NCc2cccs2)cc1,i,?,i[10 µM],14.1µM,i,i
CC1(C)OC2OC(C(=O)N/N=C/c3cc(Br)ccc3O)C3OC(C)(C)OC3C2O1 (stereo unspecified),i,i,i[10 µM],i,10µM,28µM
CC(C)CCNC(=S)Nc1ccccn1,i,6.3µM,?,i,i,?
O=C(O)c1ccc2c(c1)C(=O)N([C@H](Cc1ccc(F)cc1)C(=O)O)C2=O,i,nt,nt,nt,nt,nt
OC[C@@H]1O[C@@H](n2cnc3c(NCCc4ccccc4)ncnc32)[C@@H](O)[C@H]1O,nt,nt,i[1.9 µM],nt,nt,nt
CC(=O)N[C@@H](Cc1c[nH]c2ccccc12)C(=O)OCC(=O)Nc1ccc(S(=O)(=O)N(C)C)cc1,i,3.98µM,nt,nt,i,i
CC(=O)Nc1ccc(/C=C(\C#N)C(=O)NCc2ccccc2)cc1,i,i,nt,?,i,i
SMILES,CBFb RUNX1 block,ALDH1A1 inh,HTT cytoprotect,HPGD inh,HTT aggregate,KDM4E inh
O=C(O)c1ccc([N+](=O)[O-])c(P(=O)(O)O)c1,nt,i[13.5 µM],i[10 µM],i,nt,nt
Cc1ccc(-n2nnnc2SCC(=O)NC2CCCc3ccccc32)c(C)c1 (stereo unspecified),i,?,i[10 µM],i,?,i
CCC(C)C(N)C(=O)NC(CC(N)=O)C(=O)NC(CC(C)C)C(=O)NC(CCCCN)C(=O)NC(C)C(=O)NC(CC(C)C)C(=O)NC(C)C(=O)NC(C)C(=O)NC(CC(C)C)C(=O)NC(C)C(=O)NC(CCCCN)C(=O)NC(CCCCN)C(=O)NC(C(=O)NC(CC(C)C)C(N)=O)C(C)CC (stereo unspecified),i,nt,nt,nt,nt,nt
O=C(c1ccc(Br)s1)N1CCN(Cc2ccc3c(c2)OCO3)CC1,i,i,i,i,i,i
O=S(=O)(c1ccc(Br)s1)N1CCNCC1,i,nt,i[10 µM],nt,i[9.22 µM],i
O=C1CC(Cc2ccccc2)C(=O)N1Cc1ccco1 (stereo unspecified),i,2.8µM,i,i,i,i
